From PubChem BioAssay (NCATS)
Inconclusive results are not listed. Calls of active or inactive are those of the source. Calls follow the shape of the dose curve; as a rule, active = well fitted inhibition curve with a large enough effect; inconclusive = small, poorly fitted or top-dose-only effect; inactive = flat fitted curve, though single readings scatter.

Tests used:
Test in all cases: Cytotoxic Profiling of Annotated Libraries Using Quantitative High-Throughput Screening (AID 1296008); also: nearly all actives have a fitted effect of over 60% in size
Details in all cases: Five cell lines viability, CellTiter-Glo ATP luminescence, 48-72 h; max response: hits give low values
CRL-7250 = system: CRL-7250
Summary of the method: (§1)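 Compounds were pin-transferred onto cells and incubated 48 or 72 hr at 37 degree Celsius, 95% humidity. CellTiter-Glo was added, plates sat 10 min at room temperature, then ATP-coupled luminescence was imaged as the viability read-out.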

HEK293 = system: HEK293
Summary of the method: as §1

HaCat = system: HaCat
Summary of the method: as §1

KB-3-1 = system: KB-3-1
Summary of the method: as §1
% is scaled to controls: 0 for no effect and ±100 for the full control effect; potency is read from the fitted curve at half-maximal effect.

COc1cc(/C=C/CO)cc(OC)c1O[C@@H]1O[C@H](CO[C@@H]2O[C@H](CO)[C@@H](O)[C@H](O)[C@H]2O)[C@@H](O)[C@H](O)[C@H]1O
inactive: max response (CRL-7250) 3.07% | max response (HEK293) 1.54% | max response (HaCat) 4.69% | max response (KB-3-1) 9.56%

CC1CC[C@]2(C(=O)O)CC[C@]3(C(=O)O)C(=CCC4[C@@]5(C)CC[C@H](O[C@@H]6O[C@H](CO)[C@@H](O)[C@H](O)[C@H]6O)C(C)(C)C5CC[C@]43C)C2C1C (stereo partly specified)
inactive: max response (CRL-7250) -9.19% | max response (HEK293) -4.94% | max response (HaCat) 4.65% | max response (KB-3-1) 6.73%

CC1CCC2C(C)(C)[C@@H](O)CC[C@]2(C)C12Cc1c(O)cc3c(c1O2)CN(C(CCC(=O)O)C(=O)O)C3=O (stereo partly specified)
inactive: max response (CRL-7250) -1.01% | max response (HEK293) -4.16% | max response (HaCat) 3.85% | outcome (KB-3-1)

CC(C)=CCC/C(C)=C/CC/C(C)=C/COC1OC(COC2OCC(OC3OCC(O)C(O)C3O)C(O)C2O)C(O)C(OC2OC(C)C(OC3OC(C)C(OC4OCC(OC5OC(C)C(O)C(O)C5O)C(O)C4O)C(O)C3O)C(O)C2O)C1O (stereo unspecified)
inactive: max response (CRL-7250) 1.98% | max response (HEK293) 4.79% | outcome (HaCat) | max response (KB-3-1) 6.01%

Cc1ccc(S(=O)(=O)Cc2nc(-c3ccc(C(=O)NCc4cccnc4)cc3)oc2C)cc1
active: Potency (CRL-7250) 65.1 nM | Potency (HEK293) 6.5 nM | Potency (HaCat) 146 nM | Potency (KB-3-1) 8.2 nM

COC(=O)C1=C2Nc3ccccc3C23CCN2CCCC(C(C)O)(C1)C23 (stereo unspecified)
inactive: outcome (CRL-7250) | max response (HEK293) -3.43% | max response (HaCat) -21.7% | max response (KB-3-1) 6.23%

CC1(C)CC[C@]2(C(=O)O[C@@H]3O[C@H](CO)[C@@H](O)[C@H](O)[C@H]3O)CC[C@]3(C)C(=CCC4[C@@]5(C)C[C@@H](O)[C@H](O)C(C)(C)C5[C@H](O)C[C@]43C)[C@@H]2[C@@H]1O (stereo partly specified)
inactive: outcome (CRL-7250) | max response (HEK293) 1.53% | max response (HaCat) 0.337% | outcome (KB-3-1)

Cc1c(F)cc(C(=O)NC2CC2)cc1-c1c(F)cn2c(C(C)(C)C)nnc2c1F
inactive: max response (CRL-7250) -14.4% | max response (HEK293) -22.1% | max response (HaCat) -0.453% | max response (KB-3-1) -2.87%

C=C(C)C1Cc2cc(C(=O)OC3OC(CO)C(O)C(O)C3O)ccc2O1 (stereo unspecified)
inactive: max response (CRL-7250) -9% | max response (HEK293) -15% | max response (HaCat) -9.03% | max response (KB-3-1) 0.614%

O=C(CSc1nc2c(c(=O)n1-c1ccccc1)SCC2)Nc1ccc(-c2ccccc2)cn1
active: Potency (CRL-7250) 231 nM | Potency (HEK293) 41.1 nM | Potency (KB-3-1) 46.1 nM
inactive: max response (HaCat) -7.15%

Cn1cc(-c2ccc3nnc(Sc4ccc5nn(C)cc5c4)n3n2)cn1
inactive: max response (CRL-7250) -2.56% | outcome (HEK293) | max response (HaCat) -20.1% | outcome (KB-3-1)

COC(=O)N[C@H](C(=O)N1[C@@H]2CC[C@@H](C2)[C@H]1c1nc2ccc(-c3ccc4c(c3)C(F)(F)c3cc(-c5cnc([C@@H]6CCC7(CC7)N6C(=O)[C@@H](NC(=O)OC)C(C)C)[nH]5)ccc3-4)cc2[nH]1)C(C)C
active: Potency (HEK293) 3990 nM
inactive: max response (CRL-7250) -2.17% | max response (HaCat) -33.1% | max response (KB-3-1) -8.63%

C=C1CCC2C(C)(C)CCC[C@]2(C)[C@H]1C/C=C(\CO)C(=O)C(=O)O (stereo partly specified)
inactive: max response (CRL-7250) -8.85% | max response (HEK293) 1.79% | max response (HaCat) 3.5% | max response (KB-3-1) -9.53%

C[C@@H]1CC[C@@]2(OC1)O[C@H]1C[C@H]3[C@@H]4CC=C5C[C@@H](O)CC[C@]5(C)[C@H]4CC[C@]3(C)[C@H]1[C@@H]2C
inactive: max response (CRL-7250) 3.2% | max response (HEK293) -1.54% | max response (HaCat) 4.49% | max response (KB-3-1) -3.17%

CC(c1ncncc1F)C(O)(Cn1cncn1)c1ccc(F)cc1F (stereo unspecified)
inactive: outcome (CRL-7250) | max response (HEK293) -0.4% | max response (HaCat) -2.25% | max response (KB-3-1) 0.345%

CNS(=O)(=O)c1ccccc1Nc1nc(Nc2ccc(N3CCN(C)CC3)cc2OC)ncc1Cl
active: Potency (CRL-7250) 1460 nM | Potency (HEK293) 1300 nM | Potency (HaCat) 2590 nM | Potency (KB-3-1) 920 nM

NCc1c[nH]c(=S)n1[C@@H]1CCc2c(F)cc(F)cc2C1
inactive: outcome (CRL-7250) | max response (HEK293) -9.28% | max response (HaCat) 3.97% | max response (KB-3-1) -4.38%

CC1(C)CCCC2(C)C=C(C(=O)O)C(O)CC12 (stereo unspecified)
inactive: outcome (CRL-7250) | max response (HEK293) -6.67% | max response (HaCat) -0.18% | max response (KB-3-1) 1.72%

C/C=C1\[C@H](OC2OC(COC3OC(CO)C(O)C(O)C3O)C(O)C(O)C2O)OC=C(C(=O)OC)[C@H]1CC(=O)OCCc1ccc(O)cc1 (stereo partly specified)
inactive: max response (CRL-7250) -3.04% | max response (HEK293) -70.9% | max response (HaCat) -0.414% | max response (KB-3-1) 2.72%
